SMN2 splice up = qHTS Assay for Enhancers of SMN2 Splice Variant Expression; HEK293 SMN2-luciferase splicing reporter, luminescence, 30-36 h; Potency, µM (top dose mostly 46.1 µM), for inactives: at the highest dose activity change, positive = activation, actives largely listed as activators; hit rate 2.8% among 210,000; further: % of control where 0% means no effect; nearly all actives have a fitted effect of over 55% in size
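HEK293 cells carry an SMN2 minigene-luciferase reporter in which exon 7 inclusion puts luciferase in frame. Cells were seeded at 2000 cells/well, attached for 10-12 hours, then exposed to compounds for 30-36 hours at 37C before ONE-Glo luminescence.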
ELG1 genotoxic = qHTS screen for small molecules that induce genotoxicity in human embryonic kidney (HEK293T) cells expressing luciferase-tagged ELG1 | HEK293T ELG1-luciferase reporter, luminescence, 16 h | Potency, µM (doses to about 46 µM), for the others: top-dose activity change, positive = activation, actives largely listed as activators | hit rate 1.3% among 330,000 | AID 504466, 2011; further: % of control where 0% means no effect; nearly all actives have a fitted effect of over 60% in size
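HEK293T cells expressing luciferase-tagged ELG1 were exposed to compound or DMSO vehicle for 16 hr at 37 °C and 5% CO2. Luciferase activity was then measured with ONE-Glo after 30 min at room temperature.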
ELG1 DNA repair = qHTS screen for small molecules that inhibit ELG1-dependent DNA repair in human embryonic kidney (HEK293T) cells expressing luciferase-tagged ELG1 | hit rate 2.3% among 330,000 | AID 504467, 2011 | HEK293T ELG1-luciferase reporter, luminescence, 16 h; DNA damage induced by 5-fluorouridine | Potency, µM (series often up to 46.1 µM), without a hit: at the top dose activity change, negative = inhibition, actives largely listed as inhibitors; further: on the % scale 0 is the no-effect control and ±100 the full control effect; nearly all actives have a fitted effect of over 55% in size
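5-Fluorouridine DNA damage + compound/DMSO, 2,000 cells/well, 16 h, 37 °C/5% CO2. ONE-Glo, 30 min RT, luminescence. Readout = decrease in reporter signal.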
NPC1 prom act = qHTS Assay for NPC1 Promoter Activators; AID 485313, 2010; Potency, µM (highest dose often 9.22 µM), for inactives: top-dose activation, actives largely listed as activators; Huh7 NPC1 promoter luciferase reporter, 24 h; hit rate 2.4% among 320,000; further: % of control where 0% means no effect; nearly all actives have a fitted effect of over 60% in size
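Huh7 reporter cells (NPC1 promoter driving luciferase) are dosed with compound for 24 h at 37 °C, 5% CO2; luciferase detection reagent is then added and luminescence measured after 10 min at ambient temperature.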
FLuc counter = qHTS profiling assay for firefly luciferase inhibitor/activator using purifed enzyme and Km concentrations of substrates (counterscreen for miR-21 project). Potency, µM (titrated, usually from 57.5 µM), inactives show at the top dose activity change, negative = inhibition, actives largely listed as inhibitors. purified FLuc, Km substrates, luminescence inhibition. Luciferin 4-monooxygenase (Photinus pyralis), P08659. hit rate 6.9% among 360,000;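 further: plate controls were vehicle for no effect and reference inhibitor for full effect; nearly all actives have a fitted effect of over 55% in size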
Target sequence (P08659 whole entry, looked up): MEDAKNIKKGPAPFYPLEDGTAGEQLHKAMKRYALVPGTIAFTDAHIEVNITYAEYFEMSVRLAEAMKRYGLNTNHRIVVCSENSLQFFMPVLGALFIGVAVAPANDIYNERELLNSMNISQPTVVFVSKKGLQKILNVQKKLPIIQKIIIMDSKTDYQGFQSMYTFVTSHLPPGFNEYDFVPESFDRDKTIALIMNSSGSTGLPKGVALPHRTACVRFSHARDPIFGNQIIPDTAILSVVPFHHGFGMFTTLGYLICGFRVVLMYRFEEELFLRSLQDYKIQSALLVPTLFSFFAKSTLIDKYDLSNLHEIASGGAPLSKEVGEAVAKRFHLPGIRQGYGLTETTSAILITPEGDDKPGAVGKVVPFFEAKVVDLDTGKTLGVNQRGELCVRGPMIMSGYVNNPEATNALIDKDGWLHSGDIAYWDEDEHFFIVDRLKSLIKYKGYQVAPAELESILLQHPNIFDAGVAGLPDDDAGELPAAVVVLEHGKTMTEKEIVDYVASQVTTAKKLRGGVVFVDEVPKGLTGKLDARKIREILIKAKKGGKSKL
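Biochemical qHTS of compounds, final roughly 60 µM downward over six points, against 10 nM purified firefly luciferase using Km concentrations of substrates (10 uM D-luciferin, 10 uM ATP) in Tris acetate pH 7.5 buffer; luminescence output.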
Rab9 promoter act = qHTS Assay for Rab9 Promoter Activators. Potency, µM (titrated, usually from 9.22 µM), without a hit: at the top dose activation, negative = inhibition, hits mostly activators. Huh7 Rab9 promoter-luciferase reporter, luminescence, 24 h. AID 485297, 2010. hit rate 2.8% among 320,000; further: % of control where 0% means no effect; nearly all actives have a fitted effect of over 60% in size
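Luciferase signal after 10 min detection reagent at ambient indicates Rab9 promoter upregulation; stably transfected Huh7 cells were treated 24 h with compound in DMSO at 37 °C, 5% CO2.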
Active calls of the source: *; ? = inconclusive; / = not tested or not shown; [ ] = dose if it differs, or a comment. The list is not random: actives were taken first. Their share in the collection is about 9.3%. The call rests on the fitted dose curve; in most records, active means well fitted curve in the direction sought with a large enough effect; inconclusive means small, poorly fitted or top-dose-only effect, or another doubt; inactive means no such curve, though single readings can be large; an effect the other way counts as inactive or inconclusive. Potency means the concentration at half of the fitted maximal effect.

SMILES | SMN2 splice up | ELG1 genotoxic | ELG1 DNA repair | NPC1 prom act | FLuc counter | Rab9 promoter act
COc1cc(OC)cc(-c2c(C#Cc3ccsc3)c3cc(Br)ccc3n2C)c1 | / | 0% | 9% | -1% | -2% | 1%
CC(=O)Nc1ccc(S(=O)(=O)NCc2cn3ccsc3n2)cc1 | 5% | 1% | 24% | -2% | -1% | -5%
COc1cccc(NC(=O)CSc2ccc(-c3sc(C)nc3C)nn2)c1 | / | -22% | 21µM* | -5% | ? | 1%
O=C(c1ccc(-n2nc(C(F)(F)F)c3c2CCCC3)cc1)N1CCOCC1 | -1% | -3% | 5.2µM* | -7% | -1% | -5%
Cc1ccc(-c2nn(-c3ccccc3)cc2CO)cc1 | / | ? | ? | ? | 15µM* | ?
Cc1ccc(NC(=O)Nc2ccc3c(c2)OCO3)c(Br)c1 | / | 18µM* | ? | ? | ? | ?
Clc1ccc(-c2nc3c4cnn(-c5ccccc5Br)c4ncn3n2)c(Cl)c1 | -2% | / | / | / | -17% | /
Cc1nnc(SCc2nc3ccccc3s2)n1-c1ccccc1 | ? | ? | ? | 19% | 15µM* | 22%
CCC1CN(C(=O)NCc2ccccc2)c2cc(Cl)ccc2O1 (configuration not stated) | / | -1% | -13% | -2% | -3% | 1%
Cc1nnc(SCCn2c(N3CCN(Cc4ccccc4)CC3)nc3c2c(=O)[nH]c(=O)n3C)s1 | 24% | 5% | ? | -3% | 1% | -8%
C=CCNCCOCCSc1ccc(Cl)cc1 | 7% | -2% | -3% | -3% | -1% | -5%
O=C1CC(N2CCN(c3ccc(F)cc3)CC2)C(=O)N1c1ccc2c(c1)OCO2 (configuration not stated) | 7% | -3% | -3% | -1% | -1% | 1%
O=C(Nc1ccc(OC(F)F)cc1)c1ncc(Cl)c(Cl)c1Cl | 21% | -5% | -2% | -11% | ? | 11%
CCC(=O)Nc1ccc(-c2cc3ccccc3oc2=O)cc1 | 8.9µM* | 3.7µM* | ? | ? | 7.6µM* | ?
CCOC(=O)c1[nH]c2ccc(OC)cc2c1NC(=O)c1cccc(OC)c1 | -2% | -3% | 13µM* | 0% | -10% | 5%
Cc1ccc(N(c2ncnc(N)c2[N+](=O)[O-])C2CCCCC2)cc1 | -11% | -7% | -7% | -2% | 2% | 3%
N#CCCN1CCN(C(=S)c2ccc(-c3ccc(Cl)cc3)o2)CC1 | -16% | ? | ? | 16% | 21µM* | 25%
CC(=O)Nc1ccc(C(=O)N/N=C/c2ccc(F)cc2)cc1 | -21% | 4% | 0% | -1% | -13% | 0%
C[C@H](CO)N1C[C@H](C)[C@@H](CN(C)C(=O)Nc2ccc3c(c2)OCO3)Oc2ccc(NC(=O)C3CCCCC3)cc2C1=O | / | 5% | -17% | / | / | /
O=C(CN1C(=O)NC2(CCCC2)C1=O)Nc1nc2ccccc2s1 | / | 21% | 28% | 11% | ? | 2%
O=C(C[C@H]1C/C=C\CC[C@H](Cc2ccc(F)cc2)C(=O)O[C@@H](c2ccccc2)CNC1=O)N[C@H](CO)Cc1ccccc1 | / | -7% | 21µM* | / | / | /
Cc1c(C(=O)OCc2ccccc2)[nH]c2c1C(=O)CC(c1ccc(N(C)C)cc1)C2 (configuration not stated) | -7% | / | / | / | 0% | /
O=c1[nH]c(=O)c2cc([N+](=O)[O-])cc([N+](=O)[O-])c2[nH]1 | -4% | -3% | ? | -5% | ? | -21%
Cc1ccc(-n2cc(C(=O)c3ccc(F)cc3)nn2)cc1Cl | 7.1µM* | ? | ? | 0.5µM* | 0.24µM* | 0.5µM*
Cc1[nH]c2ccccc2c1/C=N/n1cnnc1 | -5% | 2% | ? | 2% | 0% | -2%
SMILES | SMN2 splice up | ELG1 genotoxic | ELG1 DNA repair | NPC1 prom act | FLuc counter | Rab9 promoter act
CCc1nnc(NC(=O)CSc2n[nH]c(-c3ccccc3O)n2)s1 | / | 0% | 14% | 1% | 17µM* | -7%
COc1cccc(NC(=O)Nc2ccc3c(c2)nnn3C)c1 | 18µM* | 10% | ? | ? | 6.7µM* | ?
COc1cn(-c2ccccc2)nc1C(=O)Nc1ccccc1 | / | 16% | ? | ? | 13µM* | ?
CCOC(=O)C(=O)Nc1ccccc1C(N)=O | 24% | -3% | -8% | 1% | 3% | 0%
Cc1cc(C)cc(OCC(=O)Nc2ccc(-c3nc4ccccc4o3)cc2)c1 | 6.3µM* | / | / | / | 3% | /
Cc1ccc(S(=O)(=O)N2CCOC2CNC(=O)C(=O)NCc2ccc(Cl)cc2)cc1 (configuration not stated) | / | -18% | 23µM* | -3% | 1% | 1%
C=CCn1c(SCC(=O)Nc2cccc3ccccc23)nnc1-c1cnccn1 | 2% | -1% | ? | 3% | 3% | -4%
COc1ccccc1CCNC(=O)c1cc(C2CC2)nc2c1cnn2C(C)C | / | -9% | -9% | -3% | 0% | -6%
Cc1ccc(C)c(OCCC(=O)OCC(=O)NC2CCS(=O)(=O)C2)c1 (configuration not stated) | / | 1% | 12% | 0% | 3% | 1%
O=C(Cn1ccnc1)c1ccc(O)c(O)c1 | / | 1% | 18% | -1% | 0% | 0%
c1ccc(-n2ncc3c(NCc4cccnc4)ncnc32)cc1 | 38% | ? | ? | ? | 17µM* | ?
O=C(O)C[C@H](NC(=O)CP(=O)(O)O)C(=O)O.[NH-][C@@H]1CCCC[C@@H]1[NH-].[Pt] | 2.5µM* | / | / | / | / | /
COc1c(C(=O)Nc2ccc3[nH]c(=O)[nH]c3c2)cc2ccccc2c1Br | -14% | 13% | 26% | -14% | 2% | -6%
COc1ccc(CCNC(=O)c2ccc3c(c2)N(Cc2ccc(F)cc2)CCS3)cc1OC | 6% | -10% | 26µM* | -1% | 1% | -1%
Cc1cccc(NC(=O)C2(c3ccc([N+](=O)[O-])cc3)CCCC2)c1 | -35% | 0% | -13% | -3% | 3% | -2%
CCOC(=O)c1cnc(SCC(=O)c2ccc(C)cc2)nc1N | 14% | 6% | ? | -4% | 1% | 11%
Cc1ccc2[nH]c(=O)c(-c3nc4cc(C)ccn4c3NCc3ccco3)cc2c1 | -5% | 0% | 16% | 0% | 2% | 3%
CCOC(=O)c1sc(N)c(C(=O)OC)c1C | / | 17% | ? | 27% | 15µM* | 30%
O=C1ON=C(c2cccc([N+](=O)[O-])c2)/C1=C/c1ccc(O)cc1 | -10% | ? | ? | -2% | 17µM* | -8%
C/C=C\C=C/C(=O)Nc1cccc(C2=NOC3(C2)C[C@@H](C(N)=O)N(C(=O)c2ccc(Cl)cc2)C3)c1 (some centres not stated) | / | 3% | 14% | 3% | 15µM* | 9%

Screening data as filed in PubChem.
